# Test results: the supplement of paper PMC10646978
# ± gives the standard deviation.
# Tests used:
# Conditions in all cases: modulator concentration 10 µM
# [1] = test system: RAW-Dual (murine macrophage reporter line); assay: NF-kB reporter (SEAP) activity fold change vs agonist alone; higher = enhanced NF-kB activity
# How it was run: (§1)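 Compound reached 10 μM final in each well by pin transfer, onto RAW-Dual murine macrophage reporter cells seeded at 50 000 per well in 384-well plates. After 1 hour at 37 °C, the cells were stimulated overnight with a PRR agonist. SEAP in the supernatant was read with QUANTI-Blue at 620 nm absorbance for NF-κB, and Lucia luciferase was read with QUANTI-Luc luminescence for IRF. Each signal was turned into fold change against the mean agonist-only control on the same plate, and two replicate plates were averaged with propagated errors.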
# [2] = test system: RAW-Dual (murine macrophage reporter line); assay: IRF reporter (Lucia luciferase) activity fold change vs agonist alone; higher = enhanced IRF activity
# How it was run: as §1
# [3] = test system: RAW-Dual (murine macrophage reporter line); assay: viability score (confluency relative to resting cells, overnight) (fraction); higher = more viable, active = viable (0.7 or more)
# How it was run: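 RAW-Dual macrophages in 384-well plates were treated overnight with compound at 10 μM final. IncuCyte imaging recorded confluency, and IncuCyte software built two confluency masks across every imaged well. The viability score expresses confluency relative to resting cells and was judged against a cutoff, which a compound met only if both masks exceeded 70% of resting cells.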
# [4] = agonist: CpG ODN 1826 0.5 ug/mL
SMILES,"NF-kB reporter [1, 4]",NF-kB reporter ([1]; agonist: LPS 0.1 ug/mL),NF-kB reporter ([1]; agonist: MPLA […]),IRF reporter ([2]; agonist: 3'3'-cGAMP 10 ug/mL),IRF reporter ([2]; agonist: LPS 0.1 ug/mL),IRF reporter ([2]; agonist: MPLA […]),viability score [3]
CC/C(=C(\c1ccccc1)c1ccc(OCCN(C)C)cc1)c1ccccc1.O=C(O)CC(O)(CC(=O)O)C(=O)O,0.808 ± 0.064,0.859 ± 0.053,1.09 ± 0.11,0.963 ± 0.048,1.32 ± 0.076,1.38 ± 0.12,1.02 (active)
CCCCCCC=CCCCCCCCc1cccc(O)c1C(=O)O,0.897 ± 0.067,0.987 ± 0.069,0.96 ± 0.029,0.774 ± 0.043,0.991 ± 0.12,1.06 ± 0.14,1 (active)
COc1ccc2cc(Br)ccc2c1CC(=O)O,0.759 ± 0.06,0.954 ± 0.045,1.01 ± 0.087,0.918 ± 0.043,1.29 ± 0.076,1.33 ± 0.19,1.02 (active)
COc1cc2c(cc1OC)C(=O)C(CC1CCN(Cc3ccccc3)CC1)C2 (stereo not drawn),0.586 ± 0.14,0.954 ± 0.058,1.05 ± 0.066,0.797 ± 0.027,0.813 ± 0.096,0.897 ± 0.11,0.99 (active)
CCOC(=O)C1C(=O)NC(SCC(N)=O)=C(C#N)C1c1ccccc1OCC (stereo not drawn),0.936 ± 0.052,0.994 ± 0.063,0.926 ± 0.07,1 ± 0.072,1.25 ± 0.083,1.03 ± 0.098,1 (active)
COc1cccc2c1C(=O)c1c(O)c3c(c(O)c1C2=O)C[C@@](O)(C(=O)CO)C[C@@H]3O[C@H]1C[C@H](N)[C@H](O)[C@H](C)O1.Cl,0.0942 ± 0.012,0.0784 ± 0.0047,0.178 ± 0.036,0.101 ± 0.014,0.0915 ± 0.01,0.127 ± 0.024,0.372 (inactive)
O=C(C=Cc1ccc(-c2cccc(Cl)c2)o1)c1ccc(Cl)cc1,0.755 ± 0.085,0.746 ± 0.038,0.857 ± 0.079,0.446 ± 0.031,0.896 ± 0.058,0.724 ± 0.14,0.957 (active)
C=CCN1C(=O)C(C)(C)COc2cc(NC(=O)c3ccc(Br)o3)ccc21,1.25 ± 0.11,0.93 ± 0.21,1.07 ± 0.037,0.53 ± 0.046,0.933 ± 0.096,0.982 ± 0.24,0.994 (active)
CC1=NN(C(=O)c2cccnc2)C(O)(c2ccccc2)C1 (stereo not drawn),0.893 ± 0.071,0.969 ± 0.1,0.949 ± 0.041,0.951 ± 0.09,1.05 ± 0.13,1.1 ± 0.2,0.994 (active)
COc1ccc2c3c1O[C@H]1C[C@@H](O)C=C[C@@]31CCN(C)C2 [Prestw-588],1.13 ± 0.077,1.07 ± 0.091,0.95 ± 0.038,0.997 ± 0.056,0.987 ± 0.046,0.923 ± 0.16,0.998 (active)
CCN1CCN(Cc2c(O)ccc3c2OC(=Cc2ccc(C)cc2)C3=O)CC1,1.05 ± 0.078,1.03 ± 0.14,1.2 ± 0.028,0.945 ± 0.058,0.967 ± 0.12,1.06 ± 0.13,0.995 (active)
Cc1cc(NC(=O)CC(C)C)ccc1N1CCCCC1=O,1.03 ± 0.097,1.03 ± 0.085,0.936 ± 0.11,1 ± 0.065,1.23 ± 0.11,1.14 ± 0.32,1.01 (active)
CCCCC1(C)OC(=O)C(=Cc2ccc(OC)c([N+](=O)[O-])c2)C(=O)O1 (stereo not drawn),0.994 ± 0.17,1.07 ± 0.11,0.951 ± 0.086,0.966 ± 0.038,1.16 ± 0.13,1.25 ± 0.15,1 (active)
Oc1c(Br)cc(C=NNc2nc3ccccc3s2)c(O)c1Br,0.957 ± 0.082,0.958 ± 0.098,1.08 ± 0.1,0.642 ± 0.069,1.35 ± 0.23,1.63 ± 0.44,1.03 (active)
Cc1ccc(C2(c3ccc(C)cc3)CC2C(=O)Nc2ccccc2)cc1 (stereo not drawn),0.728 ± 0.079,0.905 ± 0.12,1.51 ± 0.071,0.541 ± 0.031,0.835 ± 0.12,0.654 ± 0.12,0.992 (active)
Cc1ccc(Nc2nc(Cl)nc(Nc3ccc(C(C)C)cc3)n2)cc1,0.851 ± 0.067,1.06 ± 0.078,1.19 ± 0.13,0.828 ± 0.045,1.1 ± 0.19,1.33 ± 0.32,1.03 (active)
Cc1nnc(NC(=O)c2cccc([N+](=O)[O-])c2)s1,1.03 ± 0.084,0.97 ± 0.093,0.999 ± 0.038,1.05 ± 0.25,1.06 ± 0.049,1.09 ± 0.15,1 (active)
CC1CN(C2=NC(=O)C(=Cc3ccc(-c4ccccc4Cl)o3)S2)CC(C)O1 (stereo not drawn),0.495 ± 0.054,0.841 ± 0.053,0.943 ± 0.089,0.813 ± 0.053,1.34 ± 0.12,1.44 ± 0.15,1.02 (active)
COc1ccc(-n2ncc3c(Nc4cc(OC)c(OC)c(OC)c4)ncnc32)cc1,1.13 ± 0.05,0.938 ± 0.078,1.09 ± 0.085,0.821 ± 0.044,1.04 ± 0.26,1.28 ± 0.45,0.887 (active)
CN(C)c1nc(CNS(C)(=O)=O)nc(N2CCCCC2)n1,1 ± 0.092,1.08 ± 0.091,1.03 ± 0.044,0.991 ± 0.044,1.03 ± 0.071,0.965 ± 0.21,1 (active)
CCN(CC)CCOCCOC(=O)C1(c2ccccc2)CCCC1 [Prestw-387],0.668 ± 0.12,1.14 ± 0.12,0.993 ± 0.12,0.684 ± 0.019,1.03 ± 0.12,1.11 ± 0.19,0.993 (active)
O=Cc1cn(CCOc2ccc(Br)cc2)c2ccccc12,1.25 ± 0.13,1.06 ± 0.054,1.59 ± 0.22,0.684 ± 0.033,0.674 ± 0.043,0.67 ± 0.085,0.977 (active)
Cc1cnc(NC(=O)C2=C(O)c3ccccc3S(=O)(=O)N2C)s1,1.24 ± 0.18,1.06 ± 0.41,0.953 ± 0.066,0.927 ± 0.036,1.15 ± 0.29,0.987 ± 0.089,1.01 (active)
Cc1ccccc1N(CC(=O)NCCSc1ccc(Cl)cc1)S(=O)(=O)c1ccccc1,0.66 ± 0.079,1.01 ± 0.056,0.851 ± 0.056,0.64 ± 0.034,1.4 ± 0.11,1.1 ± 0.13,1 (active)
